Laboratory results reported in PubChem BioAssay (EPA / NIEHS).
Records with an inconclusive call do not appear. Active and inactive are the calls of the source. Rule for the calls, unless noted: active = hit-call score of the fitted dose curve at least 0.9, where 1 is the maximum; inactive = score below 0.9.

Experiments:
[1] = ACEA_ER_80hr: ACEA Biosciences xCELLigence Real-Time Cell Analysis on Estrogen Receptor Agonism for Proliferation (AID 2282667; active = hit-call score of the fitted dose curve at least 0.9, where 1 is the maximum); settings: T47D proliferation, impedance (xCELLigence), 80 h
Procedure, shortened: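 Cell-growth kinetics were measured by impedance in T47D cells treated continuously with compound (top 100 uM final, 1:4 steps, 8 points). Activity at 80 h was scored as signal gain over the DMSO baseline.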

[2] = ATG_CRE_CIS: Attagene CIS-FACTORIAL HepG2 Assay for human cAMP Responsive Element (CRE) binding protein 3 (AID 2282926); settings: HepG2 CRE cis-reporter, Attagene multiplexed mRNA; actives raise or lower the signal
Procedure, shortened: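 Cells carrying cis-regulated reporter constructs respond through their own endogenous factors. After 24 h treatment, RNA is reverse-transcribed, amplified, labelled and sized by capillary electrophoresis; up- and down-regulation are both scored against vehicle.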

[3] = molecular target: CCAAT/enhancer-binding protein beta (Homo sapiens) (UniProt P17676); assay: ATG_C_EBP_CIS: Attagene CIS-FACTORIAL HepG2 Assay for human CCAAT/Enhancer Binding Protein (C/EBP) beta (AID 2282927); settings: HepG2 Attagene cis-factorial transcription factor reporter; actives raise or lower the signal
Procedure, shortened: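 Transiently transfected HepG2 (MRTU library, endogenous TF-driven promoters); 24 h dosing; total RNA → oligo(dT) RT → PCR → 6-FAM primer extension → HpaI digest → CE; fit bidirectionally vs DMSO.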

[4] = ATG_CMV_CIS: Attagene CIS-FACTORIAL HepG2 Assay for human CMV (Internal Marker) (AID 2282928); settings: HepG2 CMV promoter reporter, transcription factor profiling; actives raise or lower the signal;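 note: endpoint acts as a background internal control marker rather than a target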
Procedure, shortened: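 Bidirectional fits against DMSO are applied to reporter mRNA, read by RT-PCR with capillary electrophoresis, from HepG2 cells exposed 24 h. The endpoint serves as an internal CMV background marker within the cis-factorial reporter panel.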

[5] = ATG_DR4_LXR_CIS: Attagene CIS-FACTORIAL HepG2 Assay for human Liver X Receptor (LXR), DR4 submotif (AID 2282929); settings: HepG2 Attagene DR4 cis-reporter, mRNA transcription; actives raise or lower the signal
Procedure, shortened: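 Endogenous factor activity at a DR4 cis-element is read as reporter mRNA in transiently transfected HepG2 cells. Exposure lasts 24 h; transcripts are amplified, fluorescently labelled and sized by capillary electrophoresis, with DMSO as baseline.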

[6] = ATG_AP_1_CIS: Attagene CIS-FACTORIAL HepG2 Assay for human Activator Protein 1 (AP-1) (AID 2282931); settings: HepG2 Attagene cis-factorial AP-1 reporter mRNA; actives raise or lower the signal
Procedure, shortened: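 Fluorescence of labelled PCR fragments separated by capillary electrophoresis gives reporter mRNA levels. HepG2 with transfected cis-regulated reporter units, 24 h exposure; DMSO serves as baseline for bidirectional curve fits.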

[7] = ATG_AP_2_CIS: Attagene CIS-FACTORIAL HepG2 Assay for human Activator Protein 2 (AP-2) (AID 2282932); settings: HepG2 AP-2 cis-reporter, Attagene transcription factor profiling; actives raise or lower the signal
Procedure, shortened: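 Read-out: fluorescent reporter mRNA via RT-PCR and capillary electrophoresis, 24 h post-dose in transiently transfected HepG2. Endogenous factors drive cis-promoter reporters; gain or loss of signal fitted bidirectionally against DMSO.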

[8] = ATG_BRE_CIS: Attagene CIS-FACTORIAL HepG2 Assay for human Bone Morphogenetic Protein (BMP) Response Element (BRE) (AID 2282933); settings: HepG2 BMP response element reporter, Attagene transcription factor profiling; actives raise or lower the signal
Procedure, shortened: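 Fluorescence-labelled reporter cDNA fragments, separated by capillary electrophoresis, gave the signal for this component of a 52-readout multiplex. HepG2 cells were transfected, exposed to chemicals for 24 h, and compared with DMSO using bidirectional fitting.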

[9] = molecular target: Retinoic acid receptor alpha (Homo sapiens) (UniProt P10276); assay: ATG_DR5_RAR_CIS: Attagene CIS-FACTORIAL HepG2 Assay for human Retinoic Acid Receptor Alpha (RARE), DR5 submotif (AID 2282934); settings: HepG2 Attagene cis-factorial RARE DR5 reporter, mRNA; actives raise or lower the signal;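 for AC50: reporter responds to endogenous RAR alpha beta and gamma in HepG2 not RARA alone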
Procedure, shortened: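 Read-out: DR5-driven reporter transcript measured by RT-PCR, 6-FAM primer extension, HpaI digest and capillary electrophoresis. Human HepG2 liver cells carry transiently transfected cis-element reporter constructs; dosing lasts 24 h. Gain or loss of signal fitted against DMSO baseline.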

[10] = molecular target: Transcription factor E2F1 (Homo sapiens) (UniProt Q01094); assay: ATG_E2F_CIS: Attagene CIS-FACTORIAL HepG2 Assay for human E2F Transcription Factor 1 (AID 2282935); settings: HepG2 Attagene cis-reporter, E2F reporter RNA transcripts; actives raise or lower the signal
Procedure, shortened: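 Transient MRTU transfection of HepG2; 24 h compound exposure; RNA → oligo(dT) RT → PCR → FAM label → HpaI cut → CE fluorescence. Gain/loss of signal fit against DMSO.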

[11] = ATG_E_Box_CIS: Attagene CIS-FACTORIAL HepG2 Assay for human Enhancer Box (E-box) (AID 2282936); settings: HepG2 E-box cis-reporter transcription, actives raise or lower the signal
Procedure, shortened: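 Transiently transfected HepG2, endogenous TF-driven reporters, 24 h dosing. Readout: RT-PCR plus capillary electrophoresis of fluorescent reporter fragments. Gain or loss of signal fitted bidirectionally against DMSO baseline.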

[12] = ATG_M_61_CIS: Attagene CIS-FACTORIAL HepG2 Assay for M61 Transcription Factor (Internal Marker) (AID 2282937); settings: HepG2 Attagene CIS-FACTORIAL M61 internal marker reporter; actives raise or lower the signal
Procedure, shortened: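 This endpoint serves as an internal background control within a multiplexed HepG2 cis-reporter panel. Cells are exposed for 24 h; reporter mRNA is amplified, fluorescently labelled and sized by capillary electrophoresis, with DMSO as negative control.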

[13] = ATG_EGR_CIS: Attagene CIS-FACTORIAL HepG2 Assay for human Early Growth Response 1 (EGR1) (AID 2282938); settings: HepG2 Attagene CIS-FACTORIAL EGR reporter mRNA; actives raise or lower the signal
Procedure, shortened: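 HepG2, transient MRTU transfection (cis promoters), 24 h compound. RNA → RT (oligo-dT) → PCR → 6-FAM labelling → HpaI cut → CE fluorescence. Bidirectional fit, DMSO baseline.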

[14] = ATG_M_19_CIS: Attagene CIS-FACTORIAL HepG2 Assay for M19 Transcription Factor (Internal Marker) (AID 2282939); settings: HepG2 Attagene CIS-FACTORIAL M19 internal marker reporter; actives raise or lower the signal
Procedure, shortened: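 HepG2, MRTU transient transfection, 24 h dosing. Total RNA → RT-PCR → 6-FAM primer extension → HpaI digest → CE fluorescence. Bidirectional curve fit, DMSO negative control.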

[15] = ATG_ERE_CIS: Attagene CIS-FACTORIAL HepG2 Assay for Estrogen Response Element (ERE) (AID 2282940); settings: HepG2 ERE cis-reporter, Attagene RNA transcript; actives raise or lower the signal
Procedure, shortened: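 After a 24 h chemical treatment, RNA from reporter-transfected HepG2 cells is reverse-transcribed, PCR-amplified and fluorescently labelled. Fragments separated by capillary electrophoresis give reporter signal; DMSO serves as negative control.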

[16] = ATG_Ets_CIS: Attagene CIS-FACTORIAL HepG2 Assay for human Erythroblast Transformation Specific (ETS) (AID 2282941); settings: HepG2 ETS cis-reporter transcription, actives raise or lower the signal
Procedure, shortened: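 Endogenous transcription factor activity read as reporter mRNA via RT-PCR and capillary electrophoresis, with gain or loss fitted bidirectionally against DMSO. Human HepG2 liver cells, transiently transfected CIS reporter constructs, 24 h exposure.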

[17] = ATG_FoxO_CIS: Attagene CIS-FACTORIAL HepG2 Assay for human Forkhead box O (FoxO) (AID 2282943); settings: HepG2 Attagene cis-reporter, FoxO element, mRNA; actives raise or lower the signal
Procedure, shortened: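 Read-out: fluorescence of 6-FAM-labelled reporter cDNA fragments resolved by capillary electrophoresis. Transiently transfected HepG2 cells were dosed for 24 h; activity fitted in both directions relative to DMSO controls.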

[18] = ATG_GATA_CIS: Attagene CIS-FACTORIAL HepG2 Assay for human GATA Binding Protein (AID 2282944); settings: HepG2 GATA cis-element reporter, Attagene multiplex mRNA; actives raise or lower the signal
Procedure, shortened: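 Cells: HepG2, transiently transfected with cis-regulated reporter transcription units. Exposure: 24 h. Detection: RT-PCR plus capillary electrophoresis of FAM-labeled fragments. Analysis: bidirectional, DMSO as baseline.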

[19] = molecular target: Hepatocyte nuclear factor 3-beta (Homo sapiens) (UniProt Q9Y261); assay: ATG_FoxA2_CIS: Attagene CIS-FACTORIAL HepG2 Assay for human Forkhead box A2 (FOXA2) (AID 2282942); settings: HepG2 cis-reporter transcription factor activity, 24 h; actives raise or lower the signal
Procedure, shortened: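 Cells: HepG2, transient multiplex reporter transfection. Exposure 24 h. Detection: reporter-specific RT-PCR, fluorescent labelling, restriction digest, capillary electrophoresis. Analysis: bidirectional curve fit, DMSO as negative control.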

[20] = molecular target: Aryl hydrocarbon receptor (Homo sapiens) (UniProt P35869); assay: ATG_Ahr_CIS: Attagene CIS-FACTORIAL HepG2 Assay for human Aryl Hydrocarbon Receptor (Ahr) (AID 2282930); settings: HepG2 AhR cis-factorial reporter transcription; actives raise or lower the signal
Procedure, shortened: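 Read-out: reporter mRNA quantified by RT-PCR with fluorescent primer extension and capillary electrophoresis. Human HepG2 liver cells carried transfected cis-promoter reporter units and were exposed to chemical for 24 h; gain or loss fitted relative to DMSO.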

Measured: AC50

Sequence of Hepatocyte nuclear factor 3-beta (Homo sapiens) (Q9Y261 whole entry, looked up): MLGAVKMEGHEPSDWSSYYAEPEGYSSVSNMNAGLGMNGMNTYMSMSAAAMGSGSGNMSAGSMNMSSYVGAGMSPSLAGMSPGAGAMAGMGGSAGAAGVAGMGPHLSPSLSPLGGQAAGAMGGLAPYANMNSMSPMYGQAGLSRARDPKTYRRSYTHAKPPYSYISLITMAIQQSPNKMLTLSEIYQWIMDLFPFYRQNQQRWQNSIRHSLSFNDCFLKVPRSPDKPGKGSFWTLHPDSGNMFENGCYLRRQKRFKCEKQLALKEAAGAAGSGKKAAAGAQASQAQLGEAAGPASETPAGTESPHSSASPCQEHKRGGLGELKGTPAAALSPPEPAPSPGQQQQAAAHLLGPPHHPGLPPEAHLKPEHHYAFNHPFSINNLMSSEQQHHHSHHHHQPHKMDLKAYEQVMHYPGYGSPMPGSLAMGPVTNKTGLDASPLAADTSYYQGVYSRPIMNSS
Sequence of Aryl hydrocarbon receptor (Homo sapiens) (P35869 whole entry, looked up): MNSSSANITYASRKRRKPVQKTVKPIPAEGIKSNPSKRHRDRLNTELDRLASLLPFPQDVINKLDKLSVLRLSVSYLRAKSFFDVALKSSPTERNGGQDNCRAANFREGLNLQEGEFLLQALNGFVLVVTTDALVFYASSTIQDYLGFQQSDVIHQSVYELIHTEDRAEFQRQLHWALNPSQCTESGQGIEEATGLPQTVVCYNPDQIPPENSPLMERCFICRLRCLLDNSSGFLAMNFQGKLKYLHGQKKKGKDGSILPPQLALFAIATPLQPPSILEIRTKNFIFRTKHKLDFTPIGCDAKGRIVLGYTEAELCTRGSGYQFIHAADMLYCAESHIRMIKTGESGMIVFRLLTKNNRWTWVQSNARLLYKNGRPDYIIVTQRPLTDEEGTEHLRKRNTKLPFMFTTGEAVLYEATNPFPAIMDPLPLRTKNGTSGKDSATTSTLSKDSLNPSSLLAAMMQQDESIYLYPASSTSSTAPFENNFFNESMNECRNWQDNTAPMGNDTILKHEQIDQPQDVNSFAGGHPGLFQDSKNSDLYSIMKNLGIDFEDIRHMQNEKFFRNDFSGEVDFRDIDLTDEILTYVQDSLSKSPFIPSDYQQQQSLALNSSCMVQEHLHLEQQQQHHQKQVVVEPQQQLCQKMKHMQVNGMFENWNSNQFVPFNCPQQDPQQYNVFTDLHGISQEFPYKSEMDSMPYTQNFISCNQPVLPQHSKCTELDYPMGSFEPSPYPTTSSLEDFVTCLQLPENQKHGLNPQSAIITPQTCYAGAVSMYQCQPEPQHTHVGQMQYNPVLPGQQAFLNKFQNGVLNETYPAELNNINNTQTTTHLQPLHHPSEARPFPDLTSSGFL
Sequence of Retinoic acid receptor alpha (Homo sapiens) (P10276 whole entry, looked up): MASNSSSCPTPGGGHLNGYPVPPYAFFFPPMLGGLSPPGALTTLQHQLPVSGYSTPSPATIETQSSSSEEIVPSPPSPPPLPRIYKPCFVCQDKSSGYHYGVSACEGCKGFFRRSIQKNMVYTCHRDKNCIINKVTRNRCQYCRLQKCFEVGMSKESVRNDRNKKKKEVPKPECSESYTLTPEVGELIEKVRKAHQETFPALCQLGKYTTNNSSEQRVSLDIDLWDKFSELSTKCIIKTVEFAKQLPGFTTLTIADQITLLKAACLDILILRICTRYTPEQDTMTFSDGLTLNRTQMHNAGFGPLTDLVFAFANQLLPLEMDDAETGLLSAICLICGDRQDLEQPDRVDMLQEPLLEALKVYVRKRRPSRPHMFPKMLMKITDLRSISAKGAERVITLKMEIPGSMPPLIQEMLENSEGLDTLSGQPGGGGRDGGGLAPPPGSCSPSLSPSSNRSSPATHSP
Sequence of Transcription factor E2F1 (Homo sapiens) (Q01094 whole entry, looked up): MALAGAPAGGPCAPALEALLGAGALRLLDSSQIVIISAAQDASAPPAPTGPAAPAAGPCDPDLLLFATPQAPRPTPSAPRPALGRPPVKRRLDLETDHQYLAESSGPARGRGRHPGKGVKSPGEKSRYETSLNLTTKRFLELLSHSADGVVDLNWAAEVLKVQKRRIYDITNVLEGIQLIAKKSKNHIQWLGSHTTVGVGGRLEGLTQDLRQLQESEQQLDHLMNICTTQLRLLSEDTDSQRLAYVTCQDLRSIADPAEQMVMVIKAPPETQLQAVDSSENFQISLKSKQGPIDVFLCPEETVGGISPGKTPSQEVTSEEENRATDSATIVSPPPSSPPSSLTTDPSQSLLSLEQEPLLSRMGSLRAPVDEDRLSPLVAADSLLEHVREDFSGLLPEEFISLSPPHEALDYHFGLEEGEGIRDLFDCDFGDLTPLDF
Sequence of CCAAT/enhancer-binding protein beta (Homo sapiens) (P17676 whole entry, looked up): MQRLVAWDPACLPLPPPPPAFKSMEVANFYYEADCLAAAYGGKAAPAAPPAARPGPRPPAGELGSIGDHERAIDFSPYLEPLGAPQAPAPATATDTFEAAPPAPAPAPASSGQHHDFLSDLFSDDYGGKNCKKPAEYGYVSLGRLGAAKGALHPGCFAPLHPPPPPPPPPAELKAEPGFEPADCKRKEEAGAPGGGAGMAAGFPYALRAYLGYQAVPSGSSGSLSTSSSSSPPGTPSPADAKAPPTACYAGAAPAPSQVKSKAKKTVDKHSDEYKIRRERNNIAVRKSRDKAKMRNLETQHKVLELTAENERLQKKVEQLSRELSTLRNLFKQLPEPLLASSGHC

COC(=O)c1ccc(C=O)cc1
not listed: [19] | [20]
inactive: all other assays above

CCc1ccc(C)nc1
not listed: [20]
inactive: all other assays above

O=C(O)C(F)(F)OC(F)(F)C(F)(F)OC(F)(F)C(F)(F)OC(F)(F)F
active: [1] 13.2 µM | [4] 66.5 µM | [6] 66.5 µM
not listed: [11] | [15]
inactive: all other assays above

CCCCCCCCCCCC(=O)Cl
active: [5] 163 µM | [6] 82.8 µM | [9] 65.6 µM
not listed: [11] | [15]
inactive: all other assays above

O=C(F)C1(F)C(F)(F)C(F)(F)C(F)(F)C(F)(F)C1(F)F
not listed: [20]
inactive: all other assays above

O=C(O)C(F)(F)C(F)(F)C(F)(F)OC(F)(F)F
not listed: [11] | [15]
inactive: all other assays above

CC(C)C(=O)OCc1ccccc1
not listed: [15] | [19]
inactive: all other assays above
